# According to the supplement of paper PMC8728848:
# This is one part of a sample in which the strongest signals are shown more often than they occur.
# B1: a L Fucosidase (Streptosporangium roseum), D2B1P1_STRRD (protein)
# chain: MRRKLLLVPAVGLLVIGSIFATQPVASADTPPVYEPTVESLNSHPVPQWFNDDKFGIFIHWGAYSVPAWGPRGSYAEWYGNYMNAGGSATNAHHKATYGQDFNYDAFLQQWKAEKFDPADWVKLFKDAGAKYFVLTSKHHEGMALWDSKSSGRDSVDLGPGRDLAKELFDAARKDEAKLKAGFYYSLYEWYNPAYTGRPATNPYTGAEIPYTGAPGGGDYVKDYMLPQMRELIDGYDPDIIWCDGQWEKPASYWNTAGVIADYYNKALNSGKEVAVANRCKIQSGNLDSPELDFQTPEYTVKPDIDPVKWESSRGIAHSYGYNQNEPEEDHLTSDQLVDSLVDIVSKNGNLLLDIGPKADGTIPEIQRQRLLDIGAWLKANGEAIYGTTYWNRAEEKGGPDDVRYTAKDATLYATALKWPGEQLTLGADLPVDHSTRITMLGSGARLSWSRDEQGRVVVNTPQEAGKHAYVFKIETPGVRSLLRTSSSLAKEIAPGRTISGELTVTNPGKRHTPATKLSLTVPQGWTATLGAPRVRPLGPGESVKVPISVSAPEGVAPAPYTLGLYQRTGRMGTTTALPLTVNRPNLSLGKPATQKSTGYDAPASRAVDGNTGGDWSAGSTTHTAEPEKQAWWQVDLGASARLDSVDVWNRLDCCADRLKDFWVMASDQPFTTDDLDQARTAPGVTAVHVGEQAGSPSKVKLPEGTRGRYVRIQLASPSNPLSLAEVQVRGSMARPNLSLGKPATQKSTGYDAPASRAVDGNTGGDWSAGSTTHTAEPEKQAWWQVDLGASARLDSVDVWNRLDCCADRLKDFWVMASDQPFTTDDLDQARTAPGVTAVHVGEQAGSPSKVKLPEGTRGRYVRIQLASPSNPLSLAEVQVRLEHHHHHHS
# Columns and labels:
# Experiment in all cases: glycan array binding signal (z-score within array); higher = stronger binding
# Settings in all cases: glycan notation: IUPAC condensed, linker removed
# [1] = target: Gal(b1-4)GlcNAc(b1-3)Gal(b1-4)GlcNAc(b1-3)[Gal(b1-4)GlcNAc(b1-3)Gal(b1-4)GlcNAc(b1-6)]GalNAc
# In short: (§1)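 The binding signal is a Z-score computed within each array and averaged over linkers. Arrays of the same protein sequence at different concentrations or buffers were also averaged together. Data originate from 3228 arrays in the Consortium for Functional Glycomics database, kept only where the protein sequence was available.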
# Gal6S(b1-4)Glc = target: Gal6S(b1-4)Glc
# In short: as §1
# [2] = target: GalNAc(a1-3)GalNAc(b1-3)Gal(a1-4)Gal(b1-4)Glc
# In short: as §1
# GalNAc(b1-4)GlcNAc = target: GalNAc(b1-4)GlcNAc
# In short: as §1
# GlcA(b1-3)Gal = target: GlcA(b1-3)Gal
# In short: as §1
# GlcA(b1-6)Gal = target: GlcA(b1-6)Gal
# In short: as §1
# [3] = target: GlcNAc(b1-3)Gal(b1-4)GlcNAc(b1-3)Gal(b1-4)GlcNAc(b1-3)Gal(b1-4)GlcNAc(b1-2)[GlcNAc(b1-3)Gal(b1-4)GlcNAc(b1-3)Gal(b1-4)GlcNAc(b1-3)Gal(b1-4)GlcNAc(b1-6)]Man(a1-6)[GlcNAc(b1-3)Gal(b1-4)GlcNAc(b1-3)Gal(b1-4)GlcNAc(b1-3)Gal(b1-4)GlcNAc(b1-2)Man(a1-3)]Man(b1-4)GlcNAc(b1-4)[Fuc(a1-6)]GlcNAc
# In short: as §1
# [4] = target: GlcNAc(b1-3)Gal(b1-4)GlcNAc(b1-3)Gal(b1-4)GlcNAc(b1-3)Gal(b1-4)GlcNAc(b1-3)Gal(b1-4)GlcNAc(b1-2)Man(a1-3)[GlcNAc(b1-3)Gal(b1-4)GlcNAc(b1-3)Gal(b1-4)GlcNAc(b1-3)Gal(b1-4)GlcNAc(b1-3)Gal(b1-4)GlcNAc(b1-2)Man(a1-6)]Man(b1-4)GlcNAc(b1-4)[Fuc(a1-6)]GlcNAc
# In short: as §1
# Kdn(a2-3)Gal(b1-4)Glc = target: Kdn(a2-3)Gal(b1-4)Glc
# In short: as §1
# [5] = target: Man(a1-2)Man(a1-2)Man(a1-3)Man
# In short: as §1
# [6] = target: Man(a1-2)Man(a1-3)[Man(a1-2)Man(a1-6)]Man(a1-6)[Man(a1-2)Man(a1-2)Man(a1-3)]Man(b1-4)GlcNAc(b1-4)GlcNAc
# In short: as §1
# Man(a1-3)[Man(a1-6)]Man = target: Man(a1-3)[Man(a1-6)]Man
# In short: as §1
# [7] = target: Neu5Ac(a2-3)Gal(b1-3)GlcNAc(b1-6)GalNAc
# In short: as §1
# [8] = target: Neu5Ac(a2-3)Gal(b1-4)GlcNAc(b1-3)Gal(b1-4)GlcNAc(b1-2)Man(a1-3)[Neu5Ac(a2-3)Gal(b1-4)GlcNAc(b1-3)Gal(b1-4)GlcNAc(b1-2)Man(a1-6)]Man(b1-4)GlcNAc(b1-4)GlcNAc
# In short: as §1
# [9] = target: Neu5Ac(a2-3)Gal(b1-4)GlcNAc(b1-6)[Neu5Ac(a2-3)Gal(b1-3)]GalNAc
# In short: as §1
# [10] = target: Neu5Ac(a2-6)Gal(b1-3)GlcNAc(b1-3)[Gal(b1-4)GlcNAc(b1-6)]Gal(b1-4)Glc
# In short: as §1
# Neu5Ac(a2-6)Gal(b1-4)Glc = target: Neu5Ac(a2-6)Gal(b1-4)Glc
# In short: as §1
# [11] = target: Neu5Ac(a2-6)Gal(b1-4)GlcNAc(b1-2)Man(a1-3)Man(b1-4)GlcNAc(b1-4)GlcNAc
# In short: as §1
# [12] = target: Neu5Ac(a2-6)Gal(b1-4)GlcNAc(b1-2)[Neu5Ac(a2-6)Gal(b1-4)GlcNAc(b1-4)]Man(a1-3)[GlcNAc(b1-4)][Neu5Ac(a2-6)Gal(b1-4)GlcNAc(b1-4)Man(a1-6)]Man(b1-4)GlcNAc(b1-4)GlcNAc
# In short: as §1
# [13] = target: Neu5Ac(a2-6)Gal(b1-4)GlcNAc(b1-6)[Gal(b1-3)GlcNAc(b1-3)]Gal(b1-4)Glc
# In short: as §1
# [14] = target: Neu5Ac(a2-6)GalNAc(b1-4)GlcNAc6S
# In short: as §1
# [15] = target: Neu5Ac(a2-8)Neu5Ac(a2-3)Gal(b1-3)GalNAc(b1-4)[Neu5Ac(a2-3)]Gal(b1-4)Glc
# In short: as §1
# [16] = target: Neu5Ac(a2-8)Neu5Ac(a2-3)[GalNAc(b1-4)]Gal(b1-4)Glc
# In short: as §1
# [17] = target: Neu5Ac(a2-8)Neu5Ac(a2-8)Neu5Ac(a2-3)[GalNAc(b1-4)]Gal(b1-4)Glc
# In short: as §1
# [18] = target: Neu5Gc(a2-3)Gal(b1-4)GlcNAc(b1-3)Gal(b1-4)GlcNAc(b1-2)Man(a1-3)[Neu5Gc(a2-3)Gal(b1-4)GlcNAc(b1-3)Gal(b1-4)GlcNAc(b1-2)Man(a1-6)]Man(b1-4)GlcNAc(b1-4)GlcNAc
# In short: as §1
# [19] = target: Neu5Gc(a2-6)Gal(b1-4)GlcNAc
# In short: as §1
# [20] = target: Neu5Gc(a2-8)Neu5Gc(a2-3)Gal(b1-4)GlcNAc(b1-3)Gal(b1-4)GlcNAc
# In short: as §1
# [21] = target: Neu5Gc(b2-6)Gal(b1-4)GlcNAc
# In short: as §1
binder,measurement,setting,value
B1,glycan array binding signal (z-score),[1],-0.245
same,glycan array binding signal (z-score),Gal6S(b1-4)Glc,-0.356
same,glycan array binding signal (z-score),[2],-0.338
same,glycan array binding signal (z-score),GalNAc(b1-4)GlcNAc,-0.528
same,glycan array binding signal (z-score),GlcA(b1-3)Gal,-0.445
same,glycan array binding signal (z-score),GlcA(b1-6)Gal,-0.444
same,glycan array binding signal (z-score),[3],-0.512
same,glycan array binding signal (z-score),[4],1.09
same,glycan array binding signal (z-score),Kdn(a2-3)Gal(b1-4)Glc,-0.16
same,glycan array binding signal (z-score),[5],-0.582
same,glycan array binding signal (z-score),[6],-0.104
same,glycan array binding signal (z-score),Man(a1-3)[Man(a1-6)]Man,0.008
same,glycan array binding signal (z-score),[7],-0.493
same,glycan array binding signal (z-score),[8],0.456
same,glycan array binding signal (z-score),[9],-0.417
same,glycan array binding signal (z-score),[10],-0.585
same,glycan array binding signal (z-score),Neu5Ac(a2-6)Gal(b1-4)Glc,-0.462
same,glycan array binding signal (z-score),[11],-0.533
same,glycan array binding signal (z-score),[12],-0.202
same,glycan array binding signal (z-score),[13],-0.507
same,glycan array binding signal (z-score),[14],-0.481
same,glycan array binding signal (z-score),[15],-0.521
same,glycan array binding signal (z-score),[16],-0.558
same,glycan array binding signal (z-score),[17],-0.388
same,glycan array binding signal (z-score),[18],0.548
same,glycan array binding signal (z-score),[19],-0.317
same,glycan array binding signal (z-score),[20],-0.268
same,glycan array binding signal (z-score),[21],-0.474
